Experimental data taken from PubChem BioAssay (NCI).
The panel holds about 83,000 compounds, 20% with a hit somewhere; the sample as a whole holds those more often.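 The test compound was applied at a single concentration to cells in 96-well plates for 48 hours, and percent growth was recorded.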 Activity calls are given as the source filed them. Rule for the calls: active = growth percent below 10; inactive = the rest.

Assays:
Assay in all cases: NCI-60 one-dose screen, 48 h (100 = growth as untreated, 0 = no growth, -100 = all killed)
Settings in all cases: 10 µM unless noted
[1] = test system: SR leukemia
[2] = test system: RPMI-8226 leukemia
[3] = test system: OVCAR-8 ovarian
[4] = test system: OVCAR-5 ovarian
[5] = test system: OVCAR-4 ovarian
[6] = test system: SK-OV-3 ovarian
[7] = test system: IGROV1 ovarian
[8] = test system: OVCAR-3 ovarian
[9] = test system: HS 578T breast
[10] = test system: NCI/ADR-RES ovarian
[11] = test system: T-47D breast
[12] = test system: MDA-MB-435 melanoma
[13] = test system: SW-620 colon
[14] = test system: MCF7 breast
[15] = test system: HCT-116 colon
[16] = test system: HCC-2998 colon
[17] = test system: KM12 colon
[18] = test system: BT-549 breast

Measured: growth

CNC1=C(Br)C(=O)c2c(C(=O)OC)c(C)nc(C)c2C1=O
active: [8] 1.75% | [12] -66.8%
inactive: [1] 86.5% | [2] 75.8% | [3] 38.7% | [4] 97.3% | [5] 35.4% | [6] 116% | [7] 67.6% | [9] 72.4% | [10] 74.7% | [11] 62.8% | [13] 48.2% | [14] 45.2% | [15] 25.3% | [16] 69.6% | [17] 62.4%

O=CN1N=C(c2cccc(Nc3ccncc3)c2)CC1c1ccc2c(c1)OCO2 (stereo unspecified)
inactive: [1] 82.1% | [2] 80% | [3] 91.3% | [4] 98.5% | [5] 82.7% | [6] 78.6% | [8] 99.6% | [9] 94.2% | [10] 101% | [11] 79.1% | [18] 106% | [12] 92.1% | [13] 102% | [14] 81.7% | [15] 83.1% | [16] 98.5% | [17] 98.4%

Oc1c(Cl)cc(Cl)c2ccc(CN3CCNCC3)nc12
active: [10] 5.37%
inactive: [1] 25.6% | [2] 39.4% | [3] 27.5% | [4] 82.4% | [5] 37.7% | [6] 52.8% | [8] 42.9% | [9] 70.4% | [11] 43.6% | [18] 82.2% | [12] 58.6% | [13] 26.6% | [14] 34.4% | [15] 32.6% | [16] 60.1% | [17] 49.6%

CNc1nc2ncc(-c3c(C)noc3C)cc2n1Cc1ccccc1
inactive: [1] 27.9% | [3] 55.9% | [4] 67.5% | [5] 53.6% | [6] 21% | [7] 63.6% | [8] 47.2% | [9] 39.3% | [10] 67.4% | [11] 54.1% | [12] 45.7% | [13] 71.8% | [14] 18.6% | [15] 26% | [16] 63.4% | [17] 62.1%
active: [2] -2.96%

CC/C(=C(/c1ccc(Cl)cc1)c1ccc(OCCN2CCCC2)cc1)c1ccccc1
inactive: [3] 69.7% | [4] 82.4% | [5] 72.2% | [6] 104% | [7] 76.6% | [8] 70.2% | [9] 71.3% | [10] 80.1% | [11] 47.6% | [12] 60.2% | [13] 11.8% | [14] 23.1% | [15] 29.7% | [16] 97.6% | [17] 37.1%
active: [1] -10.5% | [2] 7.58%

CC(=O)[C@H]1CC[C@]2(C)[C@@H]1CC[C@@H]1[C@@]3(C)C/C(=C/c4cccnc4)C(=O)C(C)(C)[C@@H]3CC[C@]12C
inactive: [1] 40.9% | [3] 27.1% | [4] 132% | [5] 43.6% | [6] 87.2% | [8] 47.4% | [9] 94.2% | [10] 67.2% | [11] 13.6% | [18] 50.6% | [12] 75.1% | [13] 61.9% | [14] 34.8% | [15] 33.2% | [16] 99.9% | [17] 49.1%
active: [2] 8.88%

CC/C(=C(/c1ccc(Cl)cc1)c1ccc(OCCN2CCCCCC2)cc1)c1ccccc1
inactive: [2] 48.9% | [3] 84.8% | [4] 85.2% | [5] 79.6% | [6] 114% | [7] 97.3% | [8] 93.9% | [9] 89.7% | [10] 90.8% | [11] 68.5% | [12] 90.5% | [13] 44.7% | [14] 76.3% | [15] 62.7% | [16] 97.8% | [17] 55%
active: [1] 6.94%

COc1ccc(C(=O)/C=C/c2ccc(C)cc2)cc1S(N)(=O)=O
active: [1] 5.31% | [15] 9.96%
inactive: [2] 35.8% | [3] 29.3% | [4] 77% | [5] 84.1% | [6] 114% | [8] 39.2% | [9] 84.9% | [10] 51.7% | [11] 94.1% | [18] 64.1% | [12] 88.3% | [13] 21.9% | [14] 22% | [16] 99% | [17] 44.3%

COc1ccc(NC(=O)c2ccc(NC3=C(c4ccc(Cl)cc4)C(=O)NC3=O)cc2)cc1
inactive: [1] 57.1% | [2] 73.8% | [3] 84.8% | [4] 100% | [5] 84.1% | [6] 69.8% | [7] 92.8% | [8] 89.2% | [9] 102% | [10] 88.3% | [11] 62.3% | [12] 95.3% | [13] 103% | [14] 83.5% | [15] 88.9% | [16] 97.6% | [17] 80.9%

CC(C)(C#N)c1cc(C(=O)Nc2cc(Nc3ncccc3-c3ncnc4nc[nH]c34)ccc2F)cc(C(F)(F)F)c1
active: [7] 8.69%
inactive: [1] 52.4% | [2] 40.6% | [3] 49.5% | [4] 32.1% | [5] 46.6% | [6] 91.1% | [8] 70.1% | [9] 30.9% | [10] 52.2% | [11] 52% | [12] 29.5% | [13] 37.5% | [14] 57.4% | [15] 15.4% | [16] 41.8% | [17] 43.7%

Cc1cc([N+](=O)[O-])ccc1NC(=O)c1ccc2c(c1)nc(-c1ccccc1)n2C1CCCCC1
inactive: [1] 39.5% | [2] 76.2% | [3] 87.6% | [4] 95.5% | [5] 95.2% | [6] 100% | [8] 92.8% | [9] 88.1% | [10] 87.9% | [11] 59.8% | [18] 77.1% | [12] 92.2% | [13] 97.6% | [14] 77% | [15] 65.7% | [16] 88.3% | [17] 69.3%

Nc1nc(Nc2ccc([N+](=O)[O-])cc2O)nc(C(Cl)(Cl)Cl)n1
inactive: [2] 51.1% | [3] 81.6% | [4] 105% | [5] 55.2% | [6] 95.4% | [8] 55% | [9] 84.3% | [10] 48% | [11] 73.6% | [18] 66.8% | [13] 54.2% | [14] 59.5% | [15] 70.6% | [16] 108% | [17] 49.8%
active: [1] 7.45% | [12] -36.6%

COC(=O)c1c(C)nc(C)c2c1C(=O)C(Br)=C(NCCCCO)C2=O
active: [8] 1.87%
inactive: [1] 46.4% | [2] 75.1% | [3] 57.7% | [4] 101% | [5] 38.4% | [6] 121% | [7] 52.9% | [9] 87.7% | [10] 80% | [11] 76.9% | [13] 67.8% | [14] 37.8% | [15] 34.3% | [16] 78.7% | [17] 61.9%

Clc1ccc(C2=Nn3c(nnc3-c3cc(Cl)cc(Cl)c3Cl)SC2)cc1
inactive: [2] 42.8% | [3] 71.8% | [4] 19.3% | [5] 74.9% | [6] 50.4% | [7] 22.7% | [9] 20.9% | [11] 63.2% | [13] 19.1% | [15] 13.7% | [17] 23.5%
active: [1] 2.55% | [8] 8.59% | [10] 5.52% | [12] -15.6% | [14] 7.6%

Cc1ccc(NC(=O)c2ccc(Nc3ncnc4c3cnn4-c3cccc(F)c3)cc2)cc1
inactive: [1] 92.7% | [2] 90.2% | [3] 97.6% | [4] 99.6% | [5] 98.9% | [6] 109% | [8] 106% | [9] 96.6% | [10] 98.8% | [11] 92.6% | [18] 99.7% | [12] 100% | [13] 101% | [14] 96.5% | [15] 101% | [16] 107% | [17] 102%

COC(=O)c1nc(-c2ccccc2)oc1S(=O)(=O)NCC(c1ccc(Cl)cc1)N1CCCCC1 (stereo unspecified)
active: [1] -3.58%
inactive: [2] 20% | [3] 57% | [4] 90.8% | [5] 89.3% | [6] 95.5% | [7] 56.5% | [8] 57.5% | [9] 100% | [10] 89% | [11] 52.1% | [12] 72.1% | [13] 36.2% | [14] 34.7% | [15] 78% | [17] 80.6%

COc1cc2cc(Oc3ccc(NC(=O)Nc4ccc(Cl)c(Cl)c4)cc3)c(C)nc2cc1OCCN1CCCCC1
inactive: [2] 79.1% | [3] 32.1% | [4] 137% | [6] 119% | [7] 93.4% | [8] 105% | [9] 108% | [10] 99.5% | [11] 85.9% | [12] 74.2% | [13] 14.4% | [14] 55.9% | [15] 91.3% | [16] 104% | [17] 63.3%
active: [1] -3.12% | [5] -16.5%
